This is a sample that favours compounds with a hit; in the whole collection about 2.3% have one here.
PLCb3 inh – human PLC-beta3 inhibitors, primary screen, biochemical, fluorescence; AID 720704, 2013; 0.18% of 370,000 active; inhibition, % at 12.2 µM; Purified PLC-beta3, fluorogenic substrate;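 note: 0% = median of compound wells on plate and 100% = full blocker control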
MBD2 inh – inhibitors of MBD2 binding to methylated DNA, primary screen, biochemical, TR-FRET, DNA-binding domain, human; 0.31% of 370,000 active; MBD2 binding to methylated oligonucleotide; Methyl-CpG-binding domain protein 2 (Homo sapiens), Q9UBB5; inhibition, % at 4.4 µM; in the data active = inhibition above about 13%
LEDGF integ inh – blockers of LEDGF/p75-dependent integrase strand transfer – biochemical, TR-FRET, high throughput, primary screen. inhibition, % at 3.7 µM. TR-FRET IN-LEDGF/p75 DNA integration, Eu/Cy5. AID 743269, 2014. HIV-1 integrase (with human LEDGF/p75). 0.64% of 370,000 active;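 active = inhibition above the screen-wide mean plus 3 SD, cut at about 13% in these data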;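 note: signal is the Cy5 over europium emission ratio at 671 and 618 nm; 0% = plate median of compound wells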
PLCg1 inh – PLC-gamma1 enzyme inhibitors, primary screen, biochemical, fluorescence, purified enzyme; 1-phosphatidylinositol 4,5-bisphosphate phosphodiesterase gamma-1 (Homo sapiens), P19174; fluorogenic substrate; inhibition, % at 12.2 µM; 0.84% of 370,000 active; AID 720700, 2013; in the data active = inhibition above about 9.5%
UHRF1 MBD2 ctr – UHRF1 methylated DNA binding inhibitors, primary screen, counter-screen for MBD2 inhibitor project, biochemical, TR-FRET, human UHRF1, single concentration. UHRF1 binding to methylated oligo. inhibition, % at 4.4 µM. 0.75% of 370,000 active. AID 687016, 2013; in the data active = inhibition above about 21%;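 note: UHRF1 SRA domain binding a hemimethylated CpG hairpin DNA probe; 0% = median of test compound wells and 100% = reference inhibitor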
PLCg1 ctr – PLC-gamma1 enzyme inhibitors, counter-screen for PLC-beta3 inhibitor project, biochemical, fluorescence; shares compounds with PLCg1 inh; purified PLC-gamma1, fluorogenic substrate; inhibition, % at 12.3 µM; 3.1% of 3,300 active; AID 743258, 2014; in the data active = inhibition above about 9.5%
PLCbeta3 conf – PLC-beta3 inhibitor confirmation, biochemical, fluorescence, purified enzyme. inhibition, % at 12.3 µM. shares compounds with PLCg1 inh. 1% of 3,300 active. fluorogenic substrate fluorescence
An asterisk follows results filed as active; . = not tested or not shown. Cut-off read from the data, not from the text of the source, unless noted: active = inhibition above about 11%; inactive = the rest.

SMILES	PLCb3 inh	MBD2 inh	LEDGF integ inh	PLCg1 inh	UHRF1 MBD2 ctr	PLCg1 ctr	PLCbeta3 conf
COc1ccc2c(c1)OC(=O)CC2c1cc(OC)c(OC)c(OC)c1 (centres undefined)	8	-7	5	11*	3	-4	-11
CS(=O)(=O)N1CCN(c2ccccc2[N+](=O)[O-])CC1	6	6	5	15*	-1	-4	-1
O=C(NCCN1C(=O)CSC1=O)C1CC(=O)N(c2ccccc2)C1 (centres undefined)	2	4	4	10*	3	-6	-1
COC(=O)[C@]12C[C@H](CC(=O)N3CCOCC3)C(=O)N(Cc3cccc4ccccc34)C1=C[C@H](C(C)C)O[C@@H]2C1CC1	1	1	-1	1	1	.	.
O=C(OCC(=O)C12CC3CC(CC(C3)C1)C2)c1cnccn1	3	3	5	12*	2	1	1
Cc1ccccc1C(=O)N(C)[C@H]1C[C@H]2c3[nH]c4c(-c5ccc6c(c5)OCO6)cccc4c3CCN2C[C@H]1[C@H](C)O	-28	-5	5	-25	-3	.	.
CCCCCC(=O)NC1CCCCN(Cc2ccc(Cl)cc2)C1=O (centres undefined)	0	2	-2	3	2	.	.
Cc1cccc(N2CCN(S(=O)(=O)c3cc4c(cc3Cl)NC(=O)CO4)CC2)c1C	1	-5	8	10*	-1	2	-3
Clc1cc(Cl)c2nc(N3CCCCC3)sc2c1	6	-1	1	9.9*	4	-1	-7
CC(COc1ccc(F)cc1)CN1CCC(C(O)(c2ccccc2)c2ccccc2)CC1 (centres undefined)	2	-1	-4	4	0	.	.
CCN1CCN(c2nc(N)c([N+](=O)[O-])c(Nc3ccc(C)cc3)n2)CC1	8	-1	1	13*	-5	-6	5
CC(C)(C)C(=O)CSc1nccc(=O)[nH]1	-19	0	4	10*	3	-2	-3
O=[N+]([O-])c1ccc(CSc2nnc3ccccn23)cc1	2	-2	0	0	1	.	.
Cc1ccc2c(c1)NC(=O)C(CC(=O)NCCCN1CCN(c3cc(Cl)ccc3C)CC1)O2 (centres undefined)	6	3	4	9.5*	1	-17	-11
CCN(CCNC(=O)c1ccc(CSc2nc3ccncc3[nH]2)cc1)c1ccccc1	3	-1	-3	2	-2	.	.
CC(=O)NCC1COc2ccccc2O1 (centres undefined)	-3	0	4	4	0	.	.
CC(C)(C)C(=O)OC12CCCN(C1)/C(=C/c1ccc(Cl)cc1)C2 (centres undefined)	1	2	0	-1	1	.	.
Cc1ccc(COc2coc(CN3CCN(C(=O)c4ccco4)CC3)cc2=O)cc1	-3	-3	0	1	7	.	.
N#CCC[C@@H]1CC[C@]2(CCCN(Cc3ccc(Br)cc3)C2)O1	3	7	-1	9.5*	2	3	5
CN(Cc1ccccc1)S(=O)(=O)c1cccc(C(=O)OCc2cccc([N+](=O)[O-])c2)c1	-1	-2	-1	0	-2	.	.
CCCc1nc2c(=O)n(C)c(=O)nc-2n(C)n1	-6	22*	-18	55*	18	43*	3
CC(C)(C)c1ccc(C(=O)NC(=S)N2CCCC2)cc1	-3	2	3	1	-4	.	.
Cc1cc(NC(=O)CSc2nnc3c4c(C)c(C)sc4ncn23)no1	12*	-8	6	-6	6	-4	-2
CC(C)CNS(=O)(=O)/C=C/c1ccc(F)cc1CNC(=O)OC(C)(C)C	4	-1	5	2	-5	.	.
CCc1ccccc1NC(=O)CN(C)C(=O)COC(=O)c1cccnc1Cl	-1	0	5	10*	2	-6	0
SMILES	PLCb3 inh	MBD2 inh	LEDGF integ inh	PLCg1 inh	UHRF1 MBD2 ctr	PLCg1 ctr	PLCbeta3 conf
COc1ccc(C2C(C(=O)NCc3ccccn3)CCC(=O)N2c2cc(OC)c(OC)c(OC)c2)cc1 (centres undefined)	-1	2	7	10*	1	-1	2
CN1Cc2nnn(Cc3ccccc3)c2-c2cc(N3CCCC3)ccc2S1(=O)=O	-370	-2	-1	-303	-5	.	.
CCn1nc(C(=O)NNC(=O)c2ccc(OC(F)F)cc2)c2ccccc2c1=O	-12	3	-8	-1	-1	.	.
O=c1oc2ccccc2c(Nc2cccc(O)c2)c1[N+](=O)[O-]	0	-10	5	-4	-3	.	.
Cc1ccc(/C=N/n2c(-c3ccco3)n[nH]c2=S)s1	1	0	0	11*	-3	-12	-9
Cc1cc(NC(=O)c2ccc3c(c2)OCO3)ccc1NC(=O)c1ccco1	5	4	-1	-3	1	.	.
CCOC(=O)Cn1cc(CN2CCS(=O)(=O)N(Cc3ccc(F)cc3)C(C(=O)OC)C2)nn1 (centres undefined)	1	13	-2	5	17	.	.
Cc1cc(C)c2c(=O)n(CC(=O)Nc3ccc(Cl)cc3)sc2n1	-5	1	-2	1	4	.	.
Cn1c(C(O)c2ccc(Cl)cc2)nc(Cl)c1Cl (centres undefined)	2	2	-2	11*	-3	-8	-1
O=S1(=O)CCN(Cc2ccc(Cl)cc2)CC1	10	5	-4	14*	8	-8	-3
CCC(NC(=O)NC1CCCCC1)c1ccccc1 (centres undefined)	12*	1	0	9.5*	-2	-4	0
CC1=C2NC(N)=[N+](CC3CC3)C(Cc3ccccc3)[C@@H]2n2c(=O)n(-c3ccccc3)c(=O)n2C1 (some centres undefined)	4	4	-3	3	0	.	.
Cc1onc(-c2ccccc2Cl)c1C(=O)N1CCOC12CCCCC2	11*	-1	6	4	2	1	4
c1ccc2cc3[nH]c(CNc4nc(N5CCOCC5)nc5c4ncn5-c4ccsc4)nc3cc2c1	-24	-11	-3	-17	-2	.	.
O=C(O)CCC(=O)c1ccc(-c2ccccc2)cc1	-1	4	-1	-3	-1	.	.
O=C(NNC(=O)c1ccncc1)Nc1ccccc1	-2	2	-1	0	-1	.	.
Cc1ccc(C)c(Cn2c(C(C)O)nc3ccccc32)c1 (centres undefined)	2	1	2	11*	0	-1	3
CCc1ccc(OC)c(S(=O)(=O)Nc2ccccc2C)c1	-1	2	1	2	0	.	.

Screens (PubChem)
